# Test results from PubChem BioAssay (NCI).
# This is part of a sample that, as a whole, favours compounds with a hit. Of some 83,000 tested, about 20% had one in any assay.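 Step 1: grow cells in 96-well plates. Step 2: add test compound at a single concentration. Step 3: incubate 48 h. Step 4: record percent growth.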 Values without a mark were called inactive. The source made the active and inactive calls. Rule for the calls: active = growth percent below 10; inactive = the rest.
# Columns and labels:
# Experiment in all cases: NCI-60 one-dose screen, 48 h (100 = growth as untreated, 0 = no growth, -100 = all killed)
# Conditions in all cases: 10 µM unless noted
# NCI-H23 lung = system: NCI-H23 lung
# NCI-H226 lung = system: NCI-H226 lung
# NCI-H322M lung = system: NCI-H322M lung
# HOP-62 NSCLC = system: HOP-62 NSCLC
# NCI-H460 lung = system: NCI-H460 lung
# HOP-92 NSCLC = system: HOP-92 NSCLC
# NCI-H522 lung = system: NCI-H522 lung
# A549/ATCC NSCLC = system: A549/ATCC NSCLC
# 786-0 renal = system: 786-0 renal
# COLO 205 colon = system: COLO 205 colon
Compound,growth (NCI-H23 lung),growth (NCI-H226 lung),growth (NCI-H322M lung),growth (HOP-62 NSCLC),growth (NCI-H460 lung),growth (HOP-92 NSCLC),growth (NCI-H522 lung),growth (A549/ATCC NSCLC),growth (786-0 renal),growth (COLO 205 colon)
O=S(=O)(c1ccc(N/N=C\c2ccccc2Cl)cc1)c1ccc(N/N=C/c2ccccc2Cl)cc1,86.8%,74.9%,94.2%,88%,71.2%,31.2%,84.8%,85.2%,98.4%,97.1%
Cn1cc(-c2noc(-c3cn(C)c4ncc(F)cc34)n2)c2cc(Cl)ccc21,81.3%,95.7%,50.3%,68.4%,2.39% (active),64.3%,74.2%,33.9%,9.09% (active),55.5%
Cc1ccc(N)c(O)c1,86.2%,97.5%,91%,91.7%,100%,68.1%,73.8%,85.4%,90.8%,132%
O=C(NCCCCCCCNC(=O)OCc1ccc2c(Cl)cc(Cl)c(O)c2n1)OCc1ccc2c(Cl)cc(Cl)c(O)c2n1,-52.3% (active),-50.3% (active),31%,-56.8% (active),-31.3% (active),-75% (active),-55.6% (active),-68.7% (active),-62.7% (active),-75.9% (active)
C[C@H]1[C@H](C)CC[C@]2(C(=O)O)CC[C@]3(C)C(=CC[C@@H]4[C@@]5(C)C/C(=C/c6ccco6)C(=O)C(C)(C)[C@@H]5CC[C@]43C)[C@H]12,-81.1% [100 µM] (active),-52.3% [100 µM] (active),-73.4% [100 µM] (active),-75.7% [100 µM] (active),-55.6% [100 µM] (active),-87.7% [100 µM] (active),-82.7% [100 µM] (active),-52.5% [100 µM] (active),-40.3% [100 µM] (active),-60.9% [100 µM] (active)
Oc1ccc(N=Nc2nccs2)c(O)c1,81.2%,89.6%,74.4%,79%,31.2%,61.7%,41.5%,52.2%,36.8%,24.8%
COc1ccc2nc3c(cc2c1)C(=O)CC(c1ccccc1)C3 (stereo not given),47.5%,26.5%,37.8%,39.2%,8.79% (active),61.6%,15.4%,34.8%,52.8%,1.93% (active)
COC(=O)[C@]1(C)CC[C@]2(C)CC[C@]3(C)C(=CC(=O)[C@@H]4[C@@]5(C)CCC(=O)NC(C)(C)[C@@H]5CC[C@]43C)[C@@H]2C1,-77.5% [100 µM] (active),-58.3% [100 µM] (active),29.1% [100 µM],-70.8% [100 µM] (active),-17.2% [100 µM] (active),-85.6% [100 µM] (active),-73.4% [100 µM] (active),9.53% [100 µM] (active),-70.9% [100 µM] (active),-51.2% [100 µM] (active)
COc1ccc2nc3ccccc3c(NCCNCCO)c2c1,-40.3% (active),-10.8% (active),-25% (active),-6.96% (active),-41.3% (active),-10.7% (active),-48.7% (active),-27% (active),3.89% (active),-75.3% (active)
CCCCCCCCCCCCCCCCCCNC(=S)N/N=C/c1ccc(OC)c(OC)c1,93.9%,99.2%,98.7%,98.6%,103%,69.4%,94.6%,98.3%,102%,104%
CN(C)CCCNc1nc(-c2cccc(C(Cl)(Cl)Cl)c2)nc(C(Cl)(Cl)Cl)n1,101%,109%,93.7%,111%,108%,53%,94.9%,105%,99%,119%
O=C(NNc1ccc(-c2ccccc2)nn1)c1ccc(F)cc1,104%,98.7%,94.3%,106%,99.1%,91.5%,95.2%,98.4%,78%,112%
CN(C)Cc1ccc[nH]1,93.2%,93.3%,130%,117%,103%,103%,67.6%,99.4%,107%,101%
Cc1ccc(-c2cn(C/C=C3\C=CN(S(=O)(=O)c4ccccc4)CC3)nn2)cc1,96.1%,99.5%,95.8%,97.6%,99.1%,92.7%,93.3%,104%,101%,129%
CC1=CC[C@@H]2C(C)(C)[C@@H](O)CC[C@@]2(C)[C@@H]1COc1ccc2ccc(=O)oc2c1,74.7%,38.2%,91.1%,67.2%,88.6%,51.3%,25.9%,43%,92.9%,55.3%
Cn1cc(-c2noc(C(=O)c3cn(C)c4ncc(Br)cc34)n2)c2ccccc21,97.7%,99.3%,91%,102%,99.8%,37.6%,91.6%,99.3%,91.3%,107%
CC1(C)C(=O)/C(=C\c2cccnc2)C[C@]2(C)[C@H]3CC[C@@H]4[C@H]5[C@H](C(=O)/C=C/c6cccnc6)CC[C@]5(C(=O)O)CC[C@@]4(C)[C@]3(C)CC[C@@H]12,-60.4% [100 µM] (active),-37.4% [100 µM] (active),-97.2% [100 µM] (active),-66.8% [100 µM] (active),-43.9% [100 µM] (active),-63.5% [100 µM] (active),-71.6% [100 µM] (active),-13.6% [100 µM] (active),-39.5% [100 µM] (active),-55.9% [100 µM] (active)
CC(C)=CC/C=C(/C)[C@H]1CC[C@]2(C)[C@@H]1CC[C@@H]1[C@@]3(C)CCCNC(C)(C)[C@@H]3CC[C@]12C,-61.7% [100 µM] (active),-49.5% [100 µM] (active),-99.4% [100 µM] (active),-48.3% [100 µM] (active),-74.2% [100 µM] (active),-56.6% [100 µM] (active),-59.3% [100 µM] (active),-51.8% [100 µM] (active),-56.2% [100 µM] (active),-62.4% [100 µM] (active)
CC1=CC[C@@H]2C(C)(C)C(=O)CC[C@@]2(C)[C@@H]1COc1ccc2ccc(=O)oc2c1,83%,43.8%,89.3%,97.5%,89.2%,73.9%,53.6%,62.2%,89.9%,71.1%
CCCCCCSc1ncnc2nc[nH]c12,92.4%,85.5%,99.9%,95.6%,94.5%,68.3%,86.3%,96.1%,89.7%,95.2%
COc1ccc(C2CC(c3cc(OC)c(OC)c(OC)c3)=NN2C(C)=O)cc1OCC(=O)Nc1nc2ccc(C(F)(F)F)cc2s1 (stereo not given),67.3%,40.2%,79.6%,57.1%,67.6%,-3.98% (active),66.6%,50.5%,60.1%,85%
CCN(CC)CCCNCc1cc(-c2ccccc2)nc2ccccc12,36%,86.5%,102%,44.2%,105%,49.5%,74.7%,87.9%,76.1%,117%
c1ccc2c(c1)CN(CCCN1CCOCC1)C2,99.6%,96.2%,99.7%,103%,103%,126%,98.3%,96.8%,102%,108%
